# T1: USP38, Q8NB14
# T1 chain: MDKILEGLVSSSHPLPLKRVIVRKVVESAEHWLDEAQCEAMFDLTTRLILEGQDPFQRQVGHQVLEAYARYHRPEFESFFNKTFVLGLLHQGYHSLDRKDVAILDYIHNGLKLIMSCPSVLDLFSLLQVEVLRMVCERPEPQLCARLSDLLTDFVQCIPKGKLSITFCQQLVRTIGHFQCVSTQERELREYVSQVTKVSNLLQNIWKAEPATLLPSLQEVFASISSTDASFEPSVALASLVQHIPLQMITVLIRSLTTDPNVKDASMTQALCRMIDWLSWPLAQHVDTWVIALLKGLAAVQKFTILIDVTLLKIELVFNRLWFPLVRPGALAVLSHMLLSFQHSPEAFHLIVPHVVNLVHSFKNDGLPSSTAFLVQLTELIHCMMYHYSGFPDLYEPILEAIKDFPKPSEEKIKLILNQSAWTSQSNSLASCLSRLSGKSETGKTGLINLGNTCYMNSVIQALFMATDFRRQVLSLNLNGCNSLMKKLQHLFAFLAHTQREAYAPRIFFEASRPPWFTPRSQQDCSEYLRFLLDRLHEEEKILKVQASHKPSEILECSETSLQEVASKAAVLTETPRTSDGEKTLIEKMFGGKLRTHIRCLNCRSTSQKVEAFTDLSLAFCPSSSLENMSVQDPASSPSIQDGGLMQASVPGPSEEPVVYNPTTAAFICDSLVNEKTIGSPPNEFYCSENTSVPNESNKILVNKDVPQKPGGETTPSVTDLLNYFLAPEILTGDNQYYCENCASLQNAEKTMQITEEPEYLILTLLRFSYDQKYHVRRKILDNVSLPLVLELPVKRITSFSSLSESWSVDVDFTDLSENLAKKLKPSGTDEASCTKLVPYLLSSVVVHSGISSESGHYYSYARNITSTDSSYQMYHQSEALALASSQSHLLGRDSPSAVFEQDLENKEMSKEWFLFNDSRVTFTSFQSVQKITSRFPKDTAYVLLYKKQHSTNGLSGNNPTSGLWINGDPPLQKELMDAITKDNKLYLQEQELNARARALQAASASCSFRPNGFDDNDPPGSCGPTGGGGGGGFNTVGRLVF
# Target: T1, USP38, Q8NB14
# Experiment: median log2 fold change of GCK-ALFA target abundance (FLAG IP / Myc IP barcode read proportion) (log2 ratio); each designed protein is fused to an ALFA-tag nanobody in HEK293 cells to bring the named protein to FLAG-tagged glucokinase (GCK); Myc marks an untargeted standard; higher = target protein stabilised (more abundant)
# Conditions: target protein: 3xFLAG-MCP-GCK-ALFA reporter; HEK293 landing pad (RPLP)
# Summary of the method: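 The readout is target abundance, the per-binder median log2 ratio of FLAG to Myc barcode read proportions. It came from HEK293 landing-pad cells carrying a recombined ALFA-nanobody-fused binder library, induced with 2 μg mL^−1 doxycycline and transfected with a plasmid for a FLAG-tagged target and a Myc-tagged standard. After 48 h, lysates were immunoprecipitated with anti-FLAG and anti-Myc, and circular RNA barcodes were reverse transcribed, amplified and sequenced. Each barcode needed a proportion of at least 10^−7 in both replicates and each binder at least 3 barcodes per replicate, a pseudocount of 10^−6 was added, and the replicates were pooled.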
row,Binder,median log2 fold change
1,usp_38_diff_out_18_14_281 (protein) SEELSKALLSNLESLKKDVEEDTERVLRLLEKNKDDPERVKRIVERAERDLAGVIEYAKEVLELAKKNGDEETLKAAKELIKKAEEARKRIEEKAKKVLA,0.189
2,usp_38_diff_out_18_14_301 (protein) SEELAEALRSNLELLKEDVKEDTERVIRLLKKNKNDPERVKDIYERAKRNLAGVREYAEEVLEEAEEAGDEETAEAARELLETIEEERKKIEEEYKKVMA,-0.149
3,usp_38_diff_out_18_14_291 (protein) SEELSEAEKSALELLKEEVKKDTERTIKLLEKVKDDPERVERIVERANRNLEGVRAYAEAVKKEAEARGDEETVKAAEELLKTIEEARERIEKAYKEVKA,-0.0115
4,usp_38_diff_out_18_14_277 (protein) SEELKEALKSNLESLKKDVEEDTKRVIELLDKRKDDPEEVKRIYERAKRNLAGVKEYAKEVLEEAEKAGDEETKKAAEELIKKAEEAEKKIEEKVKEVLA,0.312
5,usp_38_diff_out_18_14_308 (protein) AEELAAAKKSNLESLKEEVKKYTERVIELLKKAKDDPERVKRIYERAQRDLEGVRTYAEEVLKEAEAAGDEETKAAAKELLKEIDEAKKKVEKAYKEVMA,-0.392
6,usp_38_diff_out_18_14_282 (protein) MEELSEALKSNLESLKKDVEEDTKRVIELLEKNKDDPERVKRIYERAERNLEGVLTYAEEVLELAEKLGDEEVKKAAEELKKEAEKAREEIKKKVEKVLA,0.237
7,usp_38_diff_out_18_14_276 (protein) SSELSEALKSNLESLKKDVKEDTERVLRLLDKRKDDPEQVKRIVERAERDLAGVREYAKEVLREAEERGDEETKKAAEELLKEADAALAKVKAKAKEVLA,0.242
8,usp_38_diff_out_18_14_284 (protein) SAELAAAEKAALEILKTDVKKDTERVIRLLKKAKDDPERVKRIYERAKRNLEGVETYAKEVLERAKKAGDKETKAAAEELLKEIEEAKKKIEEAYKEVMA,0.0553
9,usp_38_diff_out_18_14_283 (protein) SEELSKALKSNLESLKEDVKKDTERVLRLLEKRKDDPEQVKRIKERAERNLEGVITYAEEVLKEAEKEGDEEVKKAAKELIEEAKKAREKIEEKVKEVLA,-0.104
10,usp_38_diff_out_18_14_295 (protein) SEELSKAEISVLETLTKEVEADTDRTIALLEKVADDPERVKRIVERANRNLAGVRAYAEEVKERAEERGDEETVKKAEELLKKIDEAEARIAAAEAAVRA,0.017
11,usp_38_diff_out_18_14_275 (protein) SSELSEALQSNLESLKKDVKEDTERVLRLLEKRKDDPEQVKRIEERARRNLEGVIKFAEEVLKLAKELGDKETQKAAEELIKLAKEARKRVEEKVKEVLA,-0.129
12,usp_38_diff_out_18_14_307 (protein) GEELAAAQLSNLNSLKTDVEKDTERVIKLLKKAKDDPERVKRIYERAKRNLAGVRTYATEVKEEAEKAGNAELVAAANDLLATIDDAEKKIEEEYKKVMA,-0.0463
13,usp_38_diff_out_18_14_279 (protein) SEELNEALLSNLESLKEDVERDTERVLRLLEANRDDPERVKRIVERAERNLAGVIEFAKEVLKEAEKAGNEELLKAAKELIKRAKEALERIRRKAEEVLA,-0.00242
14,usp_38_diff_out_18_14_280 (protein) SEELSEALLSNLKSLKKDVEEYTKRVLRLLEKNKDDPERVKRIKERAERNLAGVKKYAEEVLKEAEEEGDEETLKAAKELKETAEKALAEIEKKVKEVLA,-0.87
15,usp_38_diff_out_18_14_293 (protein) DAELSAAERSALATLRTDVAADTARTIALLKRVKDDPERVDRVVERARRNLAGVRAFAEEVLREAEERGDEETVAAARELLAAIDAAEAAVAAAAAAVRA,-0.59
16,usp_38_diff_out_18_14_309 (protein) SAELAEAKKKNLEQLTTDVKEDTERVIRLLRKRRDDPEAVKRLYERAQRNLAGVRKYAEEVKKEAEKAGDKETVAAAEKLLKEVAEAEKRIEEEYARVMA,-0.138

row,Binder,median log2 fold change
1,usp_38_diff_out_18_14_286 (protein) SAELAAAEKSALEILKKDVKEDTKRVIRLLEKAKDDPELVERIYERAKRDLAGVRAYAEEVLKRAEEAGDEETKAAAKELLKEIDKAKKEIDAAYKKVMA,0.128
2,usp_38_diff_out_18_14_294 (protein) SSELSEAEVSALELLKKEVREDTERTIRLLEKVKDDPERVKRIVERRQRNLAGVRAYAEEVRRRAEELGDEETVAAANELLAEIDKAEKEVEEAVKRVEA,0.136
3,usp_38_diff_out_18_14_287 (protein) SEEEAEALKSALEILRGDVDAYTERVIRLLEQAAGDPERVRRIHERARRNLAGVRAYAEEVLKRAEEAGDEETKKAAEELLRRVAEAEARIAARYAEVTA,-0.622
4,usp_38_diff_out_18_14_299 (protein) SAELAEAKAANLKLLKTDVKEDTERVIKLLKKNKNDPERVKRIYDRAKRNLAGVRTYAEEVLEEAKAAGDAATAAAAQELLKTIDEEEKKIEEEYKKVMA,-0.444
5,usp_38_diff_out_18_14_300 (protein) SAELAEALKSNLEILKEDVKRYTERVIRLLRKNKDDPERVKRIYERAKRDLEGVRKFAEEVLKLAKEEGDEETAKAAEELLKTIEEEEKRIEEEYKRVMA,-0.852
6,usp_38_diff_out_18_14_288 (protein) SEELSEAEISALKLLREDVERDTERTIRLLERARDDPERVRRIVERRERNLAGVRAYAEEVKKEAEERGDEETVKAAEELLRAIEEARARVAAARERVLA,-0.282
7,usp_38_diff_out_18_14_302 (protein) AAELAAAKKSNLESLKKDVEEDTKRVIELLEKAKDDPERVKRIYENAKRNLAGVRKYAEEVKKEAEEAGDKETVAAAEELLKTIEEAEKKVEEAYKKVMA,0.326
8,usp_38_diff_out_18_14_296 (protein) SSELSEAERSVLELLKEEVKKDTERTIKLLEKVKDDPERVKRIVERAERNLAGVRAFAEEVKERAEKEGDEETVKAAEELLAEIDAARERIAAAREKVLA,-0.447
9,usp_38_diff_out_18_14_285 (protein) SAELAAAEKSALEILKKDVKEFTKRVIRLLKKSKDDPERVKRIYDRAKRDLAGVEKYAQEVLKRAEKAGDKETKAAAKELLKEIEKAKEEIEKEYKEVMA,-0.615
10,usp_38_diff_out_18_14_292 (protein) SEELSEAEKSVLETLKKDVREDTERTIRLLEKVKDDPERVKRVVERARRNLAGVRAYAEEVKERAEKRGDEETVKAAEELLKEVEKAEERIEKAEEEVLK,0.0826
11,usp_38_diff_out_18_14_306 (protein) SEELAEAERSNLESLKKDVKEYTERVIKLLEKAKDDPERVKRIYERAKRNLAGVEEYAKEVLKRAKEAGDEETVKAAEELLKTIEEARKKVEEAYEKVMK,-0.549
12,usp_38_diff_out_18_14_289 (protein) AEELSAAERAALELLLEEVRRDTERTIRLLRRVRDDPERVERIVERAERNLAGVRAYAEDVRARARAAGDEETVAAADRLLAEVEAARARIEEERRRVLA,-0.0195
13,usp_38_diff_out_18_14_303 (protein) GEELAKAELENLKQLKADVKAYTERVIRLLEAARDDPERVKRIYERAQRDLAGVETYAKEVKKEAEKRGDKELVKAAEELLKEVAAARERVEAAYRAVMA,-0.327
14,usp_38_diff_out_18_14_304 (protein) SEELAAALKSNLESLTKEVKEDTERVIKLLKKRKDDPEEVKRIYERAERNLAGVEAYAKEVKAEAEKAGDAETVAAAEALLKEVKEAREKVKKAYEEVMA,0.296
15,usp_38_diff_out_18_14_290 (protein) SEELSKAEISALELLKKEVKENTERTIKLLEKVKDDPELVKRVMERAERNLAGVRAYAEDVKERAKERGDEETVKAAEELLKEIEEARKKLKEEYKKVMA,0.00299
16,usp_38_diff_out_18_14_297 (protein) SEELSEAEISNLELLKKEVEEDTERTIELLEKVKDDPERVKRIVERALRNLAGVEAYAKDVKERAEKEGNEKTVAAANELLATIEEARKRIEEKYKKVME,0.335
